Test results from PubChem BioAssay (NCI).
Compounds without any hit were thinned out: in the full panel of roughly 79,000, 15% have a hit. Calls of active or inactive are those of the source. Rule as the data show it: active = growth inhibition above about 70%; inactive = the rest.

Tests used:
[1] = NCI Yeast Anticancer Drug Screen. Data for the rad52 strain (AID 147);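 also: 0% = growth of vehicle-treated control cultures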; settings: S. cerevisiae rad52 mutant growth inhibition, hits give high values
Method in brief: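 Genetically altered yeast (DNA damage repair defect) treated with compound; inhibition calculated relative to vehicle.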

[2] = NCI Yeast Anticancer Drug Screen. Data for the wt1 strain (AID 149);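 also: 0% = growth of vehicle-treated wt1 cultures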; settings: S. cerevisiae wt1 strain (SPY 50644) growth inhibition, hits give high values
Method in brief: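 Vehicle-normalised growth inhibition; strain wt1; compound exposure.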

[3] = NCI Yeast Anticancer Drug Screen. Data for the rad50EPP+ strain (AID 151);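 also: 0% = growth of vehicle-treated control cultures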; settings: S. cerevisiae rad50 mutant strain, hits give high values
Method in brief: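 Strain rad50EPP+; compound exposure; % growth inhibition vs vehicle.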

[4] = NCI Yeast Anticancer Drug Screen. Data for the mgt1 strain (AID 153); settings: S. cerevisiae mgt1 mutant growth inhibition, hits give high values
Method in brief: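 Read-out: yeast growth inhibition vs vehicle control. Strain mgt1, drawn from a panel altered in DNA damage repair or cell cycle control.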

[5] = NCI Yeast Anticancer Drug Screen. Data for the rad50 strain (AID 155);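 also: 0% = growth of vehicle-only cultures of the same strain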; settings: S. cerevisiae rad50 strain growth inhibition, hits give high values
Method in brief: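 A DNA repair-deficient yeast mutant serves as the test organism; compound-induced growth inhibition is calculated against vehicle-treated cells.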

[6] = NCI Yeast Anticancer Drug Screen. Data for the mec2-1 strain (AID 157); settings: S. cerevisiae mec2-1 strain, hits give high values
Method in brief: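 Cells of the genetically defined mec2-1 yeast strain are incubated with test compound. Inhibition of growth is calculated against vehicle-treated controls.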

[7] = NCI Yeast Anticancer Drug Screen. Data for the rad14 strain (AID 159);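 also: 0% = growth of vehicle-treated control cultures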; settings: S. cerevisiae rad14 strain growth inhibition, hits give high values
Method in brief: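 Vehicle-treated cultures served as the baseline for growth inhibition of a DNA repair-mutant yeast strain exposed to each compound.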

[8] = NCI Yeast Anticancer Drug Screen. Data for the sgs1 mgt1 strain (AID 161);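 also: 0% = growth of cultures given vehicle only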; settings: S. cerevisiae sgs1 mgt1 strain, hits give high values
Method in brief: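 Genetically altered yeast, compound exposure, growth inhibition relative to vehicle.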

[9] = NCI Yeast Anticancer Drug Screen. Data for the CLN2oe strain (AID 163);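 also: 0% = growth of vehicle-only control cultures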; settings: S. cerevisiae CLN2oe strain, hits give high values
Method in brief: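 Strain altered in cell-cycle control, incubated with compound; growth compared to solvent-treated controls.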

[10] = NCI Yeast Anticancer Drug Screen. Data for the cln2 rad14 strain (AID 165);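 also: 0% = growth equal to vehicle treated cultures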; settings: S. cerevisiae cln2 rad14 strain, hits give high values
Method in brief: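 The screen exposed genetically defined yeast (cln2 rad14) to test compounds and scored growth inhibition relative to vehicle-treated controls.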

[11] = NCI Yeast Anticancer Drug Screen. Data for the bub3 strain (AID 167); settings: S. cerevisiae bub3 mutant strain, hits give high values
Method in brief: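 Inhibition values come from growth of compound-treated mutant yeast normalised to vehicle-treated controls.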

[12] = NCI Yeast Anticancer Drug Screen. Data for the wt2 strain (AID 169);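 also: 0% = growth of vehicle-treated yeast cultures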; settings: S. cerevisiae wt2 strain growth inhibition, hits give high values
Method in brief: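 Steps: yeast strain treated with compound; growth recorded; inhibition calculated relative to cultures given vehicle alone.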

[13] = NCI Yeast Anticancer Drug Screen. Data for the mlh1 strain (AID 171);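 also: 0% = growth of vehicle-treated control cultures of the same strain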; settings: S. cerevisiae mlh1 strain growth inhibition, hits give high values
Method in brief: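 Yeast screen: mutant strain plus compound, growth scored against vehicle control wells.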

[14] = NCI Yeast Anticancer Drug Screen. Data for the sgs1 strain (AID 173);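 also: 0% = growth of vehicle-only control cultures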; settings: S. cerevisiae sgs1 mutant, hits give high values
Method in brief: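 Inhibition of yeast growth served as the measure. The mutant strain was treated with each compound, and growth was normalised to cultures receiving vehicle alone.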

[15] = NCI Yeast Anticancer Drug Screen. Data for the mlh1 rad18 strain (AID 175); settings: S. cerevisiae mlh1 rad18 strain growth inhibition, hits give high values
Method in brief: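 Compound-treated yeast growth, normalised to vehicle controls. Strain bears defined DNA repair mutations.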

[16] = NCI Yeast Anticancer Drug Screen. Data for the rad18 strain (AID 177); settings: S. cerevisiae rad18 mutant growth inhibition, hits give high values
Method in brief: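 Inhibition values reflect reduced yeast growth compared with vehicle-treated controls, using a strain engineered with a DNA damage repair defect.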

[17] = at 5.0 µM (retest, dose inferred, filed as 0.5)
[18] = at 50.0 µM (retest, dose inferred, filed as 5.0)

Measured: growth inhibition

N#CC(=C1C=CC(=NO)C=C1)c1ccccc1
active: [1]; at 11.0 µM 98% | [1]; at 33.0 µM 99% | [1]; at 100.0 µM 99% | [2]; at 11.0 µM 99% | [2]; at 33.0 µM 99% | [2]; at 100.0 µM 99% | [3]; at 11.0 µM 96% | [3]; at 33.0 µM 99% | [3]; at 100.0 µM 98% | [4]; at 11.0 µM 99% | [4]; at 33.0 µM 99% | [4]; at 100.0 µM 99% | [5]; at 11.0 µM 98% | [5]; at 33.0 µM 99% | [5]; [18] 99% | [5]; at 50.0 µM 99.3% | [5]; at 100.0 µM 99% | [6]; at 11.0 µM 99% | [6]; at 33.0 µM 99% | [6]; [18] 99% | [6]; at 50.0 µM 99.5% | [6]; at 100.0 µM 99% | [7]; at 11.0 µM 98% | [7]; at 33.0 µM 99% | [7]; at 100.0 µM 99% | [8]; [18] 99% | [8]; at 50.0 µM 99.4% | [9]; at 11.0 µM 97% | [9]; at 33.0 µM 99% | [9]; at 100.0 µM 99% | [10]; [18] 99% | [10]; at 50.0 µM 99.2% | [11]; at 11.0 µM 94% | [11]; at 33.0 µM 97% | [11]; [18] 99% | [11]; at 50.0 µM 99.3% | [11]; at 100.0 µM 99% | [12]; at 11.0 µM 99% | [12]; at 33.0 µM 99% | [12]; at 100.0 µM 99% | [13]; at 11.0 µM 99% | [13]; at 33.0 µM 99% | [13]; at 100.0 µM 99% | [14]; at 11.0 µM 99% | [14]; at 33.0 µM 99% | [14]; at 100.0 µM 99% | [15]; [18] 99% | [15]; at 50.0 µM 99.4% | [16]; at 11.0 µM 99% | [16]; at 33.0 µM 99% | [16]; at 100.0 µM 99%
inactive: [1]; at 1.2 µM 6% | [1]; at 3.7 µM 24% | [2]; at 1.2 µM 3% | [2]; at 3.7 µM 13% | [3]; at 1.2 µM 24% | [3]; at 3.7 µM 64% | [4]; at 1.2 µM 1% | [4]; at 3.7 µM 24% | [5]; at 1.2 µM 4% | [5]; at 3.7 µM 26% | [5]; [17] 30% | [6]; at 1.2 µM -3% | [6]; at 3.7 µM 14% | [6]; [17] 19% | [7]; at 1.2 µM 5% | [7]; at 3.7 µM 24% | [8]; [17] 35% | [9]; at 1.2 µM 2% | [9]; at 3.7 µM 10% | [10]; [17] -1% | [11]; at 1.2 µM -21% | [11]; at 3.7 µM -19% | [11]; [17] 35% | [12]; at 1.2 µM 4% | [12]; at 3.7 µM 41% | [13]; at 1.2 µM 3% | [13]; at 3.7 µM 15% | [14]; at 1.2 µM 9% | [14]; at 3.7 µM 50% | [15]; [17] 64% | [16]; at 1.2 µM 12% | [16]; at 3.7 µM 43%
